The structures appear in SMILES notation. About 2,100 (3.2%) of roughly 65,000 compounds showed an effect of 50% or more. The median lay at about -52%. The full list was thinned out, with strong results kept by preference.

For this test, the system named is Plasmodium falciparum. The test is described as follows: Screen against P. falciparum Asexual Blood Stage (ABS), at 5uM. It counts as functional, Dd2. The following applies: tested at 5 uM.
For `O=C(c1ccnnc1)N1C[C@@H]2OCCN(CCN3CCCC3)[C@@H]2C1`, the INHIBITION is -53.7%.

As for `Fc1ccc(CNC2CCN(CCc3ccncc3)CC2)cc1F`, the INHIBITION is 89.8%.

Regarding `Cc1nn(C)c(C)c1CCn1cncc1-c1ccc2c(c1)CC(C)N2C` (configuration not stated), the INHIBITION is 82.6%.

Regarding `COc1ccc(CN2CCC3(CCCN(c4ncc(F)cn4)C3)C2)cc1` (configuration not stated), the INHIBITION is 87.1%.

Regarding `CSc1nccc(N2CCC3(CCCN(CC4CC4)C3)C2)n1` (configuration not stated), the INHIBITION is -48.7%.

Consider `Cc1noc(C)c1CN1CCO[C@H]2[C@H](Oc3ccccn3)CC[C@@H]21`, for which the INHIBITION came out at -42.5%.

As to `CCOC[C@H]1CC[C@H]2[C@H](CCN2Cc2c(C)noc2C)O1`, the INHIBITION is given as -13.8%.

Consider `CC(C)NC(=O)C1CCC2(CCNCC2)C1` (configuration not stated), for which the INHIBITION is recorded as -81.9%.

As to `CCn1ccnc1CN(C)C1CCCN(CCc2ccccc2)C1` (configuration not stated), the INHIBITION was 77.1%.

Turning to `CNC(=O)[C@H]1C[C@@H]2CN(Cc3cccnc3OC)C[C@@H]2N1C(C)=O`, the INHIBITION is given as 38.2%.

As for `Fc1cnc(N2CCCC3(CCN(Cc4cccs4)C3)C2)nc1` (configuration not stated), the INHIBITION is on record as 69.4%.

For the compound `COc1c(C)cnc(CN2CCC(N(C)C(C)C(N)=O)CC2)c1C` (configuration not stated), the INHIBITION came out at 78.2%.

`CC(Cn1cccn1)NCC(=O)NC1CCOCC1` (configuration not stated): the INHIBITION is given as -32.4%.

Consider `O=C(O)[C@@H]1CN(CC2CCC2)C[C@H]1c1ccc(F)cc1`, for which the INHIBITION is on record as -73.4%.

For `Cc1nc(CO[C@H]2CN(Cc3ccccn3)[C@@H]3CCCO[C@H]23)cs1`, the INHIBITION was -44.2%.

Turning to `Nc1nc(N)c2c(n1)OC1(COCCN(Cc3nccs3)C1)C2` (configuration not stated), the INHIBITION is on record as -134%.

As for `Fc1cccnc1O[C@@H]1CN(Cc2ccccn2)[C@@H]2CCCO[C@@H]21`, the INHIBITION is listed as -14%.

As for `c1ccc2c(c1)CCC21CN(CCc2ccncc2)CCO1` (configuration not stated), the INHIBITION is given as -30.5%.

As for `CC(Cc1ccccn1)N(C)Cc1ccc2c(c1)CCO2` (configuration not stated), the INHIBITION was found to be 8.31%.

Turning to `Cc1cc(CN2CC[C@H]3C[C@H](c4nc(C5CC5)cs4)O[C@@H]3C2)no1`, the INHIBITION was -15.2%.

As for `Clc1ccc(C2(CNC3=NCCN3)CCCCC2)cc1`, the INHIBITION is given as 90.2%.

As to `CC(=O)N1CCN(Cc2ccncc2)CC2(CC(=O)N(C)C2)C1` (configuration not stated), the INHIBITION is reported as -18.8%.

For the compound `CN(C)C(=O)[C@H]1C[C@H]2OCC[C@H]2N(Cc2ccccn2)C1`, the INHIBITION came out at -13.3%.

Turning to `Cc1cc(CN2C[C@H]3CCC[C@@]3(COCC3CCOCC3)C2)no1`, the INHIBITION is listed as -91.9%.

Turning to `CCN1CCN(CC(O)c2cc(Cl)ccc2Cl)CC1` (configuration not stated), the INHIBITION is on record as 77%.

`Cc1nc(CN2CCO[C@@H]3CC(COc4ccccn4)C[C@H]32)cs1` (some centres not stated): the INHIBITION is -52.4%.

In the case of `CN1CCC2(CC1)C(=O)N(C)c1ccc(F)cc12`, the INHIBITION is -95.4%.

With `COc1ccc(C2SCC(=O)Nc3ccsc32)cc1` (configuration not stated), the INHIBITION was -71.1%.

As to `Brc1ccc(CN2CCC(NCc3ncc[nH]3)CC2)cc1`, the INHIBITION is listed as 83.5%.

Consider `CC(Cn1cccn1)NCc1csc(-c2ccsc2)n1` (configuration not stated), for which the INHIBITION is -88.6%.

Take `O=C(NCc1cccnc1)[C@H]1CN2CCC1C[C@@H]2Cn1cc(CO)nn1` (some centres not stated): the INHIBITION stood at -46.1%.

Consider `O=C1CSC(c2cccnc2)c2c(n(C3CCOCC3)[nH]c2=O)N1` (configuration not stated), for which the INHIBITION was -140%.

Take `CC(C)NC(=O)[C@@H]1C[C@H]2NCC[C@H]2O1`: the INHIBITION is reported as -104%.

Turning to `CN(c1ncccc1C#N)C1CCN(CCc2ccncc2)CC1`, the INHIBITION is on record as 30.8%.

As to `COCCN1CCO[C@H]2CN(C(=O)c3ccncc3F)C[C@H]21`, the INHIBITION is on record as -230%.

Consider `c1cncc(-c2noc(CN3CCc4cncnc4C3)n2)c1`, for which the INHIBITION came to 72.9%.

For the compound `CN1CCN(C(=O)Cc2csc(-c3ccsc3)n2)C(c2ccccc2)C1` (configuration not stated), the INHIBITION is reported as -7.38%.

Consider `O=C(Cc1ccccn1)N1C[C@H]2CN(Cc3ccccn3)C[C@H]2C1`, for which the INHIBITION is given as -68.5%.

On to `Cc1ncsc1CN1CCO[C@H]2[C@H](Oc3ccccn3)CC[C@@H]21`, for which the INHIBITION is given as -24.4%.

For the compound `CCN(CC)C(=O)C1CCC2(CCNCC2)O1` (configuration not stated), the INHIBITION is -55.8%.

For the compound `Cc1nc(CN2CC[C@H]3[C@H]2CCN3c2ncccn2)cs1`, the INHIBITION came to -38%.

Regarding `CCn1ccnc1CN(C)C1CCCN(Cc2ccccc2F)C1` (configuration not stated), the INHIBITION worked out at 70.4%.

For `Cc1cc(CN2CC[C@H]3C[C@@H](c4nccs4)O[C@@H]3C2)no1`, the INHIBITION is listed as -79.5%.

Consider `Cc1ncc(CN2CCC3(CCCN(CC4CCC4)C3)C2)cn1` (configuration not stated), for which the INHIBITION is recorded as -45.2%.

On to `COCc1cncc2c1CCN(Cc1cccnc1)C2`, for which the INHIBITION was -107%.

Regarding `Fc1cnc(N2CC3(CCN(Cc4ccsc4)C3)C2)nc1`, the INHIBITION is listed as 3.41%.

On to `CC1=N[C@@]2(CC[C@@H]3CNC[C@@H]32)C(=O)N1CC(C)C`, for which the INHIBITION is given as -138%.

As for `CCC1=N[C@@]2(CC[C@@H]3CN(CC)C[C@@H]32)C(=O)N1C`, the INHIBITION is -47.6%.

For the compound `CO[C@H]1CN(C(C)C)C[C@@H]1NC(=O)Nc1ccc(C(F)(F)F)cc1`, the INHIBITION was 71.5%.

In the case of `Cc1ncsc1CN1CC[C@H]2C[C@H](c3ccncn3)O[C@@H]2C1`, the INHIBITION amounted to -37.3%.

Take `O=C(N1CCCC1)C1(Cc2ccc(-c3cccs3)cc2)CCNC1` (configuration not stated): the INHIBITION was 84.5%.

With `CCCNCc1ccc(-c2cc(N)nc3[nH]ccc23)cc1`, the INHIBITION was 72.3%.

As for `O=S(=O)(NC1CCC12CCN(CC1CC1)CC2)c1ccccc1` (configuration not stated), the INHIBITION is 71.2%.

Regarding `CN(C)c1ncc2c(c1C(=O)O)CCN(Cc1ccco1)C2`, the INHIBITION is recorded as -111%.

In the case of `CC(C)OCCNC1(c2ccc(Cl)cc2)CCOCC1`, the INHIBITION turned out to be 37.7%.

On to `CNC(=O)[C@H]1C[C@@H]2CN(C(=O)c3cncc(C)c3)C[C@@H]2N1C`, for which the INHIBITION is given as -93.3%.

As to `CN1CCN(C(=O)Cc2ccc(S(=O)(=O)C(F)F)cc2)CC1`, the INHIBITION is listed as -85.3%.

On to `CC1=C(CCN2C[C@H](O)[C@@H](N3CCOCC3)C2)C(C)(C)CCC1`, for which the INHIBITION is on record as 78.3%.

With `c1ccc(CO[C@H]2CO[C@@]3(CCN(Cc4ccoc4)C3)C2)nc1`, the INHIBITION was 14.1%.

Regarding `COCCN1CCC2(COCc3cnc(N(C)C)nc32)C1` (configuration not stated), the INHIBITION is -35.3%.

For `O=C1CO[C@@H]2CN(Cc3ccncc3)C[C@H]2N1Cc1ccncc1`, the INHIBITION was -52.2%.

In the case of `CC(C)NC(=O)[C@H]1C[C@H]2NCCO[C@@H]2C1`, the INHIBITION is given as -33.9%.

In the case of `c1cc(-c2n[nH]cc2-c2ccnc(N3CCCCCC3)n2)ccn1`, the INHIBITION amounted to 78%.

`COc1ccc2c(c1)c(C(=O)Nc1nnn[nH]1)cn2C`: the INHIBITION was 10.8%.

With `Cc1nnc([C@H]2C[C@@H]3CCN(Cc4cc(C)on4)C[C@H]3O2)[nH]1`, the INHIBITION was -33.8%.

For the compound `O=C1N(c2cccnc2)CCC12CCCN(Cc1ccco1)C2` (configuration not stated), the INHIBITION is recorded as -5.52%.

Turning to `Fc1ccc(C2(CNC3=NCCN3)CCCC2)cc1`, the INHIBITION was 83.5%.

`Cc1n[nH]c(C)c1CC(=O)N1CCN(C)C2(CCNC(=O)CC2)C1` (configuration not stated): the INHIBITION is on record as -115%.

For the compound `Cc1ccc(CNCc2cccc3cccnc23)c(OC2CCOC2)c1` (configuration not stated), the INHIBITION is 85.4%.

As to `COCC(=O)N1CCC2(CCN(Cc3cccnc3)C2)CC1`, the INHIBITION is on record as -7.11%.

With `Cc1cc(C)n(CCCn2cncc2-c2ccc3c(c2)CC(C)N3C)n1` (configuration not stated), the INHIBITION was 87.4%.

For `COc1cc(Oc2ncccc2C(F)(F)F)ccc1CN1CCCC1`, the INHIBITION is recorded as 79.4%.

As for `NC1(c2nc(-c3cccs3)cc(=O)[nH]2)CCCCC1`, the INHIBITION is given as -95.6%.

As for `Fc1cccc(O[C@@H]2C[C@H]3CN(Cc4ccccn4)CCN3C2)c1`, the INHIBITION was -29.8%.

Take `CN(C)CCN1CCCC12CCCN(C(=O)c1cccnc1)C2` (configuration not stated): the INHIBITION is given as -10.1%.

As for `Cc1oc(-c2ccco2)nc1CC(=O)N1CCN(CC(C)O)CC1` (configuration not stated), the INHIBITION is -65.7%.

Take `CC(C)N1CCC(N(C)c2ccnc(N(C)C)n2)CC1`: the INHIBITION was 39.1%.

On to `Cc1ccnc(CC(C)N(C)Cc2ccc3c(c2)OCCO3)c1` (configuration not stated), for which the INHIBITION is listed as -56.5%.

`c1cnc(N2CCOCC3(CN(Cc4ccsc4)CCO3)C2)nc1` (configuration not stated): the INHIBITION was -62.3%.

For the compound `c1cnc(N2CCCC3(CCN(Cc4ccsc4)C3)C2)nc1` (configuration not stated), the INHIBITION is on record as 68.1%.

Consider `CC[C@H]1CN2CC[C@H]1C[C@@H]2CNC(=O)Nc1cccc(C(F)(F)F)c1`, for which the INHIBITION is on record as -88.1%.

`Fc1cnc(N2CCCC3(CN(Cc4cccs4)CCO3)C2)nc1` (configuration not stated): the INHIBITION is -78.4%.

As to `CNC(=O)c1ccc2c(c1)C1(CCN(CC3CC3)CC1)C(=O)N2`, the INHIBITION came out at -44.8%.

Turning to `Cc1cc(Cc2ccc(F)cc2)cc(C2CCCNC2)n1` (configuration not stated), the INHIBITION stood at 73.9%.

Consider `CN1CC(c2ccccc2)CC2(CCN(Cc3ncc[nH]3)CC2)C1` (configuration not stated), for which the INHIBITION came out at 82.5%.

Consider `CC(C)n1ncc2c1NC(=O)CC21C(=O)Nc2c(Cl)ccc(Cl)c21` (configuration not stated), for which the INHIBITION was 83.5%.

As to `O=C(NCC1CC1)C1CCC2(CCNCC2)C1` (configuration not stated), the INHIBITION was -31.3%.

With `c1ccc(CN2C[C@H]3CCC[C@@]3(COCC3CCOCC3)C2)nc1`, the INHIBITION was found to be -45.1%.

For `Fc1cccnc1O[C@@H]1CN(Cc2ccco2)[C@@H]2CCCO[C@@H]21`, the INHIBITION is given as -48.2%.

On to `COc1ccccc1C1(CNCc2cccc(O)c2)CCOCC1`, for which the INHIBITION came to 82.8%.

With `N#Cc1ccc(CNCC2(c3ccccc3)CCOCC2)cc1`, the INHIBITION stood at 83%.

Take `CC[C@H]1CN2CC[C@H]1C[C@@H]2CNCc1cccc(C#N)c1`: the INHIBITION is on record as 34.8%.

Consider `CSC1(CNC(=O)NC(C)Cc2cccc(F)c2)CCOCC1` (configuration not stated), for which the INHIBITION was -25.5%.

Consider `COc1ccccc1C1(CNCc2ccc(C#N)cc2)CCOCC1`, for which the INHIBITION is 76.6%.

`COc1ccccc1N1CCC(CNCc2ccc(C#N)cc2)C1` (configuration not stated): the INHIBITION is given as 94.1%.

Consider `O=C([C@@H]1CC[C@@H]2[C@@H](CCN2Cc2ccncc2)O1)N1CCCCO1`, for which the INHIBITION is -84.8%.

Consider `O=C1CO[C@@H]2CN(CC3CCOCC3)C[C@H]2N1Cc1ccncc1`, for which the INHIBITION is listed as -115%.

The values above are taken from ChEMBL document CHEMBL4513216, “Probing the Open Global Health Chemical Diversity Library for Multistage-Active Starting Points for Next-Generation Antimalarials” (ACS Infect Dis, 2020).
